Reference: article PMC5540273 (PLoS ONE, 2017)

What was measured:
Conditions in all cases: concentration: 1 μM, replicates: in singlicate; n = 1
[1] = system: CDKL5
[2] = system: CHEK1
[3] = system: CHEK2
[4] = system: CIT
[5] = system: CLK1
[6] = system: CLK2
[7] = system: CLK3
[8] = system: CLK4
[9] = system: CSF1R-autoinhibited
[10] = system: CSF1R
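Further: KINOMEscan kinase panel screen.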

Row | SMILES | %Inh [1] [%] | %Inh [2] [%] | %Inh [3] [%] | %Inh [4] [%] | %Inh [5] [%] | %Inh [6] [%] | %Inh [7] [%] | %Inh [8] [%] | %Inh [9] [%] | %Inh [10] [%]
1 | COc1cc2ncnc(Nc3cccc(Br)c3)c2cc1OC.Cl [GI230329] | 0 | 0 | 54 | 53 | 31 | 0 | 0 | 15 | 44 | 4
2 | Cc1ccc(NC(=O)c2ccc(Cl)cc2)cc1-c1ccc(C(=O)Nc2ccncc2)cc1 [GSK1398467] | 0 | 16 | 0 | 69 | 3 | 100 | 0 | 15 | 0 | 97.1
3 | Cc1ccc(NC(=O)Nc2ccccc2)cc1-c1ccc(C(=O)Nc2ccncc2)cc1 [GSK1398471] | 11 | 0 | 0 | 93 | 20 | 0 | 7 | 14 | 0 | 84
4 | CC(=O)c1c(C)c2cnc(Nc3ccc(N4CCNCC4)cn3)nc2n(C2CCCC2)c1=O | 0 | 0 | 16 | 3 | 23 | 0 | 100 | 13 | 7 | 7
5 | c1ccc(-c2ccnc3[nH]ccc23)cc1 [SB-693578] | 9 | 12 | 0 | 3 | 12 | 8 | 29 | 5 | 47 | 8
6 | Fc1ccc(-c2nn3cccc(F)c3c2-c2ccncc2)cc1 [GW475620] | 0 | 0 | 0 | 96.3 | 22 | 0 | 6 | 26 | 0 | 0
7 | Cc1c(Cn2c(C)c(C)n3c(=O)cc(N4CCOCC4)nc23)cccc1C(F)(F)F [GSK2328680] | 0 | 0 | 8 | 19 | 22 | 0 | 6 | 21 | 14 | 0
8 | COC(=O)C(NC(=O)NC1CCN(c2ccnc(Nc3ccc(F)cc3)n2)C1)c1ccccc1 (centres unmarked) [GSK1379712] | 3 | 3 | 37 | 0 | 9 | 0 | 0 | 0 | 34 | 5
9 | COc1ccc(Nc2nccc(N3CCC(NC(=O)C(C)c4ccc(Cl)cc4)C3)n2)cc1 (centres unmarked) [GSK1379735] | 9 | 26 | 0 | 26 | 16 | 13 | 0 | 8 | 8 | 27
10 | COc1ccc(CSc2nnc(-c3ccc4nccn4c3)o2)cc1C(F)(F)F | 16 | 23 | 17 | 14 | 97.1 | 91.9 | 12 | 90.3 | 6 | 17
11 | COc1ccc(CSc2nnc(-c3ccc4ncsc4c3)o2)cc1C(F)(F)F | 8 | 1 | 17 | 9 | 90.5 | 39 | 0 | 83 | 0 | 1
12 | CCc1ccc(-c2ccc3c(c2)-c2n[nH]cc2S(=O)(=O)N3C)cc1 | 0 | 0 | 0 | 0 | 0 | 0 | 1 | 4 | 5 | 0
13 | Cc1nccc(-c2c(-c3ccc(F)cc3)ncn2CCCN2CCOCC2)n1.Cl [SB-282975] | 0 | 7 | 14 | 21 | 21 | 5 | 18 | 0 | 0 | 0
14 | Cc1ccc(-c2nc(Nc3ccncc3)c3ccccc3n2)s1 [GSK189015] | 14 | 22 | 0 | 42 | 35 | 0 | 0 | 28 | 0 | 4
15 | COc1ccc(Nc2nccc(-c3ccc(NC(=O)c4cc5cc(F)ccc5[nH]4)cc3)n2)cc1 [GSK1229496] | 0 | 100 | 26 | 0 | 5 | 0 | 19 | 18 | 15 | 0
16 | O=C(Nc1n[nH]c2nc(-c3cccs3)c(Br)cc12)C1CC1 [SB-735297] | 0 | 0 | 0 | 0 | 11 | 0 | 0 | 0 | 0 | 0

Row | SMILES | %Inh [1] [%] | %Inh [2] [%] | %Inh [3] [%] | %Inh [4] [%] | %Inh [5] [%] | %Inh [6] [%] | %Inh [7] [%] | %Inh [8] [%] | %Inh [9] [%] | %Inh [10] [%]
17 | CN1c2ccc(-c3ccc(C(N)=O)cc3)cc2-c2[nH]ncc2S1(=O)=O | 0 | 0 | 49 | 0 | 25 | 70 | 0 | 15 | 17 | 0
18 | Cn1cnc2c(N)ncnc21 [SKF-97623] | 0 | 0 | 24 | 1 | 6 | 0 | 2 | 0 | 41 | 0
19 | Cc1cccc2c(-c3ccncn3)c(-c3ccc(F)cc3)nn12 [GW515532] | 0 | 5 | 0 | 82 | 99.9 | 0 | 100 | 22 | 0 | 0
20 | CCn1c(-c2ccccc2)nc2cnccc21 [SB-733416] | 4 | 29 | 0 | 23 | 17 | 0 | 0 | 3 | 0 | 13
21 | COC(=O)c1cccc(NC(=O)NC2CCN(c3ccnc(Nc4ccc(F)cc4)n3)C2)c1 (centres unmarked) [GSK1379725] | 7 | 0 | 0 | 12 | 10 | 0 | 0 | 10 | 0 | 2
22 | COc1nccc(-c2c(-c3ccc(F)cc3)ncn2CCCN2CCOCC2)n1 [SB-282852] | 0 | 0 | 0 | 17 | 73 | 0 | 0 | 5 | 41 | 0
23 | Nc1cccc(-c2ccc3c(N)n[nH]c3c2)n1 [GSK2192730] | 4 | 0 | 13 | 17 | 28 | 18 | 0 | 0 | 0 | 14
24 | CCCCc1nn2ncccc2c1-c1ccnc(NC2CC2)n1 [GW684374] | 0 | 0 | 3 | 25 | 40 | 26 | 90.7 | 0 | 0 | 7
25 | CC(C)c1cc(-c2ccc3c(N)n[nH]c3c2)nc(N)n1 [GSK2250882] | 0 | 0 | 84 | 5 | 59 | 21 | 0 | 62 | 6 | 5
26 | CS(=O)(=O)Cc1ccc(Nc2nccc(-c3c(-c4cccc(NC(=O)C5CCCCC5)c4)nn4ncccc34)n2)cc1 [GSK350559] | 33 | 12 | 0 | 10 | 10 | 10 | 24 | 0 | 35 | 79
27 | Fc1ccc(-c2nc[nH]c2-c2ccncc2)cc1 [SB-217360] | 2 | 0 | 16 | 93.7 | 5 | 10 | 10 | 0 | 0 | 0
28 | CNc1nc(-c2ccc3c(N)n[nH]c3c2)cc(N2C[C@@H](C(=O)NC3CCCCC3)OC[C@H]2C)n1 [GSK2375584] | 1 | 7 | 27 | 0 | 21 | 0 | 0 | 20 | 37 | 2
29 | Cc1ccccc1Cn1ccn2c(=O)cc(N3CCOCC3)nc12 [GSK2269905] | 3 | 0 | 0 | 3 | 48 | 0 | 28 | 30 | 0 | 26
30 | Cc1cnc(N)c(/C=C/c2cncc(C(=O)NCCc3ccc(Cl)cc3Cl)c2)c1.Cl [GSK190937] | 9 | 0 | 26 | 31 | 38 | 48 | 0 | 57 | 6 | 25
31 | Cc1ccccc1-c1cc(-c2c[nH]nc2-c2ccccn2)ccn1 [GW680061] | 0 | 85 | 4 | 24 | 15 | 0 | 0 | 15 | 10 | 3
32 | Cc1ccc(NC(=O)Nc2ccc(Cl)c(C(F)(F)F)c2)cc1-c1ccc(C(=O)Nc2ccncc2)cc1 [GSK1398470] | 6 | 0 | 0 | 90.6 | 14 | 3 | 0 | 24 | 0 | 30
